This is a sample that favours compounds with a hit; in the whole collection about 28% have one here.
DAT uptake mod – changed hDAT dopamine uptake under cocaine IC80, either direction, primary screen, cocaine antagonist project, cell-based, LLC-PK1 hDAT, [14C]-dopamine uptake, MLSMR; Sodium-dependent dopamine transporter (Homo sapiens), Q01959; LLC-PK1 hDAT cells, [14C]-dopamine uptake with cocaine IC80; actives deviate in either direction; B-score at 10 µM; actives 1.3% (n = 110,000); AID 449768, 2010;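 active = Z score or B-score, a plate-position-corrected score, falls beyond the plate's 99.7% confidence bounds, in either direction; inactive = both scores lie inside the 99.7% bounds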;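 also: scored against the spread of the other compound wells on the same plate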
CYP2C19 inhib – blockers of cytochrome P450 2C19 activity – biochemical, luminescence, ADME assay, primary screen; P33261; CYP2C19 Supersomes, luciferin-H EGE luminescence, 30 min; inhibition, % at 5 µM; actives 21% (n = 96,000);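 active = CYP2C19 inhibition above a set limit at 5 µM in the primary screen, cut at about 50% in these data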;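 also: plate controls were negative control wells for no effect and 2.5 mM tranylcypromine positive control for full effect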
CYP2C19 activ – human CYP2C19 activators, primary screen, biochemical, luminescence | Cytochrome P450 2C19 (Homo sapiens), P33261 | 96,000 tested, under 10 active | recombinant CYP2C19, luciferin-H EGE luminescence; active compounds read high; 0 = fully inhibited enzyme, 1 = untreated enzyme | activation factor at 5 µM;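 active = activation factor of at least 2 at 5 µM in the primary screen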;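 also: 0 = wells with 2.5 mM tranylcypromine and 1 = vehicle-only wells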
CYP2C9 act – human CYP2C9 activators, primary screen, biochemical, luminescence | activation factor at 5 µM | actives 1.4% (n = 96,000) | recombinant CYP2C9, luciferin-H conversion; active compounds read high; factor 1 = untreated enzyme, 0 = blocked;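 active = activation factor of 2 or more for CYP2C9 at a 5 µM dose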;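 also: 0 = sulfaphenazole-blocked wells and 1 = vehicle-only wells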
CYP2C9 inhib – blockers of cytochrome P450 2C9 activity – biochemical, luminescence, ADME assay, primary screen; CYP2C9 Supersomes, luciferin-H conversion; inhibition, % at 5 µM; actives 20% (n = 96,000);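 active = blocking of liver enzyme CYP2C9 beyond about 50% at 5 µM, limit read from the data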
D1 allo mod – D1 CRE-luciferase signal change, two-sided – cell-based, HEK293 D1, dopamine EC30, D1 allosteric modulator project, primary screen; dopamine EC30 potentiation; actives deviate in either direction; B-score at 10 µM; actives 5.9% (n = 58,000); AID 641, 2007;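 active = luminescence count or its row- and column-corrected plate score outside the 99.7% band of the plate's sample wells, on either side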
Target sequence (P21728 whole entry, looked up): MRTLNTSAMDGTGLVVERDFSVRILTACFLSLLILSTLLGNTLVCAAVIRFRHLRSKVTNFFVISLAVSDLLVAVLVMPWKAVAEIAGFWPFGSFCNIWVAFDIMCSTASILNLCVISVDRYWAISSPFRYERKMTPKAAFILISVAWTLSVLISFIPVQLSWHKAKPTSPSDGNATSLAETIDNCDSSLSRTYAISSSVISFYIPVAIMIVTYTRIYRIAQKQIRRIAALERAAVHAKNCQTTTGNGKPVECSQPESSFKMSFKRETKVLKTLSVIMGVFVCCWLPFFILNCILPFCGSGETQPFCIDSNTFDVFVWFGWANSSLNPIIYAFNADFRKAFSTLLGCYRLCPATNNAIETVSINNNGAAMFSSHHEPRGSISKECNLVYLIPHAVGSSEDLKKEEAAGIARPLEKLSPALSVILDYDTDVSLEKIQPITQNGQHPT
An asterisk follows results filed as active; nt = no result given.

SMILES	DAT uptake mod	CYP2C19 inhib	CYP2C19 activ	CYP2C9 act	CYP2C9 inhib	D1 allo mod
Cc1cc(C)nc(NC(=NCCc2c[nH]c3ccccc23)NC(=O)c2ccco2)n1	1	96.4*	0	0	99.1*	-0.884
Cc1cc(C)c(S(=O)(=O)N2CCOC2CNC(=O)C(=O)NCc2ccco2)c(C)c1 (stereo not drawn)	-0.519	nt	nt	nt	nt	nt
Cc1cc(C)n2cc(CSc3nnnn3-c3ccccc3C)nc2n1	0.79	35.1	0.6	2.7*	-174.2	0.144
COc1ccc(CC(=O)Nc2nnc(C)s2)cc1	-0.341	32.9	0.7	0.9	12.5	nt
CCOC(=O)c1c(NC(=O)CSc2nnc(Cc3ccccc3)o2)sc(C(C)=O)c1C	-0.661	39.1	0.6	0.5	52.1*	nt
C/C(=N\NS(=O)(=O)c1ccc(Cl)cc1)c1ccc(O)cc1	0.799	83.0*	0.2	0.2	77.5*	nt
CCOc1ccccc1OCCOc1ccccc1OC(C)C	-0.146	56.0*	0.4	0.9	10.7	nt
COC(=O)c1cc(NC2c3ccccc3C(=O)N2Cc2ccco2)cc(C(=O)OC)c1 (stereo not drawn)	-0.172	77.0*	0.2	0.7	31.0	nt
CCOC(=O)C1C(=O)C=C(C)C(C(=O)OCC)C1c1ccc(OC)cc1 (stereo not drawn)	-0.442	72.6*	0.3	0.8	17.0	-0.884
CS(=O)(=O)N1CCCC(C(=O)NCc2ccccc2Cl)C1 (stereo not drawn)	-0.0549	19.4	0.8	1	-1.4	-0.879
COC(=O)c1sc(N)c(C(=O)OC)c1COC(=O)C1CC(=O)N(Cc2ccco2)C1 (stereo not drawn)	0.223	79.4*	0.2	0.1	91.1*	0.0624
Cc1ccc(S(=O)(=O)N/N=C\C=C\c2ccccc2)cc1	-0.906	17.2	0.8	0.2	83.5*	nt
CC(=O)OCCN1C(=O)c2cccnc2C1=O	-0.208	-14.7	1.1	1.2	-19.9	-0.0307
CCN(CC)c1ccc(C2Nc3cccc4cccc(c34)N2)c(O)c1	0.278	24.2	0.8	1.2	-15.7	nt
COc1cccc(C(=O)N2CCN(C3CCC(c4ccccc4)CC3)CC2)c1 (stereo not drawn)	-0.51	90.9*	0.1	0.7	33.6	-0.84
CCn1cnc2sc(C(=O)N3CCN(c4ccc(OC)cc4)CC3)c(C)c2c1=O	-0.991	23.8	0.8	0.4	56.8*	nt
